G9a inh – blocks human histone lysine methyltransferase G9a; G9a H3K9 monomethylation, AlphaScreen, 2 h; hit rate 8.8% among 350,000; Q96KQ7; Potency, µM (highest dose often 102 µM), for the others: at the top dose activity, negative = inhibition, usual class: inhibitors; further: on the % scale 0 is the no-effect control and ±100 the full control effect; nearly all actives have a fitted effect of over 75% in size
Target sequence (Q96KQ7 913-1193 limits assumed): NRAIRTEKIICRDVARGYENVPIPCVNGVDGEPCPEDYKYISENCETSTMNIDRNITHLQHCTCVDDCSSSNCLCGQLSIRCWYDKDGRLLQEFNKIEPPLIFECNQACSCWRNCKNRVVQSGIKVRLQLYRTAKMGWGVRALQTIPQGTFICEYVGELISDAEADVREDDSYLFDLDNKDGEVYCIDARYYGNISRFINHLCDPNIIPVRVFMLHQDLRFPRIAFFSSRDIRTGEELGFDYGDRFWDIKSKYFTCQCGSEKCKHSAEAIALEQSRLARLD
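Using a bead-based AlphaScreen, monomethylated H3K9 product from 2 h room-temperature reactions (G9a 20 nM, peptide 500 nM, SAM 20 uM) was detected with 0.5 ug/mL rabbit anti-H3K9me1 antibody.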
HP1b binding inh – inhibitors of HP1-beta chromodomain binding to methylated histone tails; P83916; AlphaScreen HP1-beta / biotin-H3K9me3 peptide binding; Potency, µM (doses to about 114 µM), for the others: at the top dose activity change, negative = inhibition, actives largely listed as inhibitors; hit rate 0.56% among 390,000; AID 540317; further: nearly all actives have a fitted effect of over 70% in size
Target sequence (P83916 whole entry, looked up): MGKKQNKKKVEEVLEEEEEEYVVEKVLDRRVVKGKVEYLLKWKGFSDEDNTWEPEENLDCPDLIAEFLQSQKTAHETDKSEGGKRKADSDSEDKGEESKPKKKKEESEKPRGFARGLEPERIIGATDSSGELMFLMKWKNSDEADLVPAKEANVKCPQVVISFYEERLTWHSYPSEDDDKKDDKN
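Compound inhibition of the preformed complex between 50 nM HP1-beta and 50 nM biotinylated H3K9me3 peptide was read by AlphaScreen. Buffer was PBS pH 7.4 with 0.01% Tween-20. Incubations ran 30 min at room temperature, with 10 ug/mL donor/acceptor beads.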
BAZ2B inh – blocks human BAZ2B | hit rate 4.4% among 360,000 | Q9UIF8 | AID 504333 | AlphaScreen BAZ2B-H3K14Ac peptide displacement | Potency, µM (doses to about 114 µM), inactives show at the top dose activity change, negative = inhibition, most hits filed as inhibitors; further: on the % scale 0 is the no-effect control and ±100 the full control effect; nearly all actives have a fitted effect of over 60% in size
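AlphaScreen displacement: compounds (up to 110uM) incubated 30 min at room temperature with a preformed 50 nM BAZ2B/50 nM biotinylated H3K14Ac peptide complex in PBS pH 7.4 with Tween-20. Donor and acceptor beads at 10 ug/mL final added, 20 min light-protected before reading.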
JMJD2A Tudor inh – JMJD2A Tudor domain (human) inhibition; O75164; AlphaScreen JMJD2A-Tudor / H3K4me3 peptide binding; Potency, µM (titrated, usually from 114 µM), for the others: top-dose activity change, negative = inhibition, most hits filed as inhibitors; hit rate 4.4% among 390,000; further: on the % scale 0 is the no-effect control and ±100 the full control effect; nearly all actives have a fitted effect of over 50% in size
GLS inh – glutaminase GLS (human) inhibition; GLS enzymatic activity, qHTS titration; Potency, µM (highest dose often 45.5 µM), for the others: top-dose activity change, negative = inhibition, most hits filed as inhibitors; hit rate 0.21% among 410,000; further: on the % scale 0 is the no-effect control and ±100 the full control effect
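hKGA in 45 mM KH2PO4 pH 8.2, 0.02% Tween-20 with pin-transferred compounds; 1 mM L-glutamine (stock) plus glutamate oxidase/HRP/Amplex Red coupling added. Fluorescence read initially and after 30 min at RT.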
L3MBTL1 inh – inhibitors of human L3MBTL1; Q9Y468; AlphaScreen L3MBTL1–H3K9me1 peptide binding; Potency, µM (doses to about 57.1 µM), without a hit: at the top dose activity, negative = inhibition, hits mostly inhibitors; hit rate 0.66% among 230,000; AID 485360; further: on the % scale 0 is the no-effect control and ±100 the full control effect; nearly all actives have a fitted effect of over 60% in size
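AlphaScreen proximity signal between nickel-chelate acceptor and streptavidin donor beads (final 10 ug/mL) reports binding of 50 nM L3MBTL1 to 75 nM biotin-H3 K9me1 peptide; complex incubated with compounds 30 min at room temperature; cefsulodin titration as control.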
Numbers without * were called inactive; u = inconclusive; x = not tested or not shown; ! = not confirmed by another sample; [ ] = dose if it differs, or a comment. Sampled rows, rich in hits. Any-hit rate of the full collection: about 10%. The call rests on the fitted dose curve; in most records, active means well fitted curve in the direction sought with a large enough effect; inconclusive means small, poorly fitted or top-dose-only effect, or another doubt; inactive means no such curve, though single readings can be large; an effect the other way counts as inactive or inconclusive. Potency means the concentration at half of the fitted maximal effect.

SMILES	G9a inh	HP1b binding inh	BAZ2B inh	JMJD2A Tudor inh	GLS inh	L3MBTL1 inh
CCCc1nc(SCc2cc(=O)c3ccc(C)c(C)c3[nH]2)n[nH]1	56%[59 µM]	16%[57 µM]	16%	-14%	9%	x
O=c1c2ccc(F)cc2sn1-c1ccccc1	x	x	x	x	7.1µM*	x
Brc1ccc2nc(-c3c[nH]c4ccccc34)cn2c1	50µM*	u	45µM*	u	4%	-11%
COc1cc(C(=O)CSc2nnc(-c3ccc(O)cc3)n2CC2CCCO2)ccc1NC(C)=O (stereo not given)	-10%[59 µM]	33%	-1%	-4%	-6%	-1%
CCc1nnc(NC(=O)c2nc(S(C)(=O)=O)ncc2Cl)s1	7.1µM*	46%	-27%	10µM*	-5%	x
NCCCN(Cc1ccccc1)c1ccc(Br)cn1	x	25%	x	-20%	x	x
COc1ccc(-c2nc(CNC(=O)Nc3ccccc3)c(C)o2)cc1	13%[59 µM]	33%	-24%	-4%	3%	x
Cc1c(Br)c(O)c(Br)c(O)c1/C=N/n1c(-c2ccccc2)n[nH]c1=S	0.79µM*	u	-38%	25µM*	u	x
CCc1cccc(NC(=O)CSc2n[nH]c(-c3ccccc3Cl)n2)c1	6%[59 µM]	13%[57 µM]	2%	-22%	-7%	x
Fc1ccc(-c2c[nH]c(=S)n2Cc2ccccc2)cc1	1.1µM*	20%	-38%	u	u	-14%
COc1ccc(C2=Nn3c(nnc3-c3ccc(OC)cc3OC)SC2)cc1	x	x	x	-24%	x	x
CCOC(=O)c1ccccc1NC(=O)N1CCN2CCCCC2C1 (stereo not given)	-11%[59 µM]	24%	-9%	-12%	5%	x
O=C1/C(=C/c2ccc([N+](=O)[O-])cc2)CCc2ccccc21	u	x	32µM*	x	x	x
N#Cc1nc(Nc2ccccc2)nc(NC2CCCCC2)n1	x	x	x	-1%	x	x
OC(CNC1CCCCC1)COCCOc1ccc(Br)cc1 (stereo not given)	-9%[59 µM]	24%	1%	-1%	-2%	8%
COc1ccc(C(=O)/C=C/c2ccccc2)c(OC)c1	15%[59 µM]	27%	5%	-5%	18%	5%
COc1ccc(N2CCN(C(=O)C(=O)c3c(C)[nH]c4ccccc34)CC2)cc1	40µM*	-4%[57 µM]	u	u	40%	x
COC(=O)C1CSc2[nH]c(=O)sc2C1c1ccc(O)c(OC)c1 (stereo not given)	14µM*	2%	-32%	-20%	1%	x
COC(=O)c1ccc2c(=O)n(CCCCCC(=O)N3CCN(c4cccc(C)c4C)CC3)c(=O)[nH]c2c1	u	17%	-11%	-24%	-3%	x
COc1ccc(C2CC(=O)c3cc(-c4nc(-c5cccc([N+](=O)[O-])c5)cs4)c(=O)n(-c4ccc(OC)cc4)c3C2)cc1 (stereo not given)	-14%[59 µM]	19%	-3%	-13%	2%	x
Cc1ccc(/C=C2\SC(=S)N(Cc3ccccc3)C2=O)o1	u	-21%	u	14µM*	u	-7%
COc1ccc(C(CNC(=O)c2ccccc2SC)N(C)C)cc1 (stereo not given)	7.9µM*	10%	-7%	-23%	-2%	5%
CCCC(=O)Nc1nc2nc(-c3ccccc3)cc(=O)n2[nH]1	17%	24%	21%	-23%	-8%	x
Cc1ccsc1/C=N/n1c(-c2ccccc2)n[nH]c1=S	1.8µM*	11%	3%	28µM*	7%	-6%
COc1ccc(NC(=O)CSc2sc3c(O)cc(=O)[nH]c3c2C#N)c(OC)c1	79µM*	u	79µM*	u	3%	x
SMILES	G9a inh	HP1b binding inh	BAZ2B inh	JMJD2A Tudor inh	GLS inh	L3MBTL1 inh
COc1cccc2sc3cc(C#Cc4ccccn4)ccc3c(=O)c12	x	-7%	x	28µM*	-3%	-2%
Cc1ccc(CNC(=O)CCS(=O)(=O)c2cccc3nsnc23)cc1	8%[12.7 µM]	20%	12%	-12%	14%	x
COc1ccccc1N=C1SCC(=O)N1Cc1ccco1	4%[59 µM]	-9%	u	-21%	-2%	-7%
O=C(Cn1ccc2cc(S(=O)(=O)N3CCCCC3)ccc21)NCCc1ccccc1Cl	7%[59 µM]	15%	-20%	-23%	3%	x
CCc1ccc(C(=O)c2cn(CC(=O)Nc3cc(F)ccc3F)c3nc(C)ccc3c2=O)cc1	6%[59 µM]	35%	-6%	u	0%	x
COc1ccc(/C(O)=C2/C(=O)C(=O)N(CCCN3CCOCC3)C2c2ccc(C)cc2)cc1 (stereo not given)	u	32%	8%	-7%	-3%	10%
COCc1cc(CN2CCCC(C(=O)Nc3ccc(-c4ccco4)cc3)C2)ccc1OC (stereo not given)	8.9µM*	u	u	u	15%	x
Oc1ccc2ccccc2c1/C=N/n1cnnc1	32µM*	20%	-3%	-1%	x	-2%
COC(=O)C1CCC(=S)N1C(=O)c1ccccc1 (stereo not given)	45µM*	42%	-30%	-1%	35%	3%
CN1CCc2c(sc3c2C(=O)NC(c2cccc(OC(=O)c4cccs4)c2)N3)C1 (stereo not given)	40µM*	16%	-37%	u	0%	-7%
COc1ccc(-c2nnc3ccc(SC(C)C)nn23)cc1OC	x	16%[57 µM]	x	5%[57.1 µM]	x	x
Cc1ccc(C(=O)Nc2nnc(S(=O)(=O)N3CCCCCC3)s2)cc1	7.9µM*	u	10µM*!	25µM*!	5%	2%
Cc1nc2c(C(=O)NCCc3ccccc3)c[nH]n2c(=O)c1Cl	50µM*	10%	-1%	-31%	3%	0%
COc1ccc(CCNC(=O)/C=C/c2ccco2)cc1	x	u	u	32µM*	19%	-5%
Cc1cccc(-n2c(C)c(C)c3c(N)ncnc32)c1	50µM*	-26%	-31%	u	3%	x
CCOC(=O)c1cnc(SCC(=O)Nc2ccc(N3CCOCC3)cc2)nc1N	25µM*	x	3%	x	x	x
N#CN=c1snc(-c2ccccc2)n1-c1ccc(Cl)cc1	x	24%[57 µM]	x	-6%[57.1 µM]	x	x
O=S1(=O)c2ccccc2N(Cc2ccccc2F)c2ccccc21	18%[59 µM]	10%	-8%	-16%	0%	x
O=c1cc(CN2CCN(Cc3ccccc3)CC2)c2cc3c(cc2o1)CCC3	u	11%	-33%	-5%	-4%	x
C#CCOCCOCCOCCNc1nc(N2CCN(C(=O)CCCCCCCCCCNC(=O)[C@@H](CCSC)n3cc(CCO)nn3)CC2)nc(N2CCN(C(=O)CCCCCCCCCCNC(=O)[C@H]([C@@H](C)CC)n3cc(CCCCN=C(N)N)nn3)CC2)n1	2%[2.33 µM]	u	50µM*	40µM*	-12%	-12%
CN(C)c1ccc(-c2c(-c3ccc4c(c3)OCO4)noc2-c2ccsc2)cn1	x	11%	-6%	-20%	2%	14%
COc1ccc(C(=O)N/N=C/c2ccc(N3CCOCC3)o2)cc1OC	8.9µM*	-7%	-28%	-36%	-4%	x
O=C(c1ccco1)n1c(=S)nc2ccccn21	u	-25%	6%	-27%	-22%	7%
